Test results from PMC7862700, “An all-to-all approach to the identification of sequence-specific readers for epigenetic DNA modifications on cytosine”.

Assays:
Assay in all cases: DAPPL (digital affinity profiling via proximity ligation, sequencing); 10 mM Tris-HCl pH 7.5, 50 mM NaCl, 1 mM DTT, 4% glycerol, room temperature, 30 min; GST-TFs on glutathione beads, 16-mer random dsDNA library, 0.1% formaldehyde crosslink after washing; high values mean tight binding
[1] = target: T1, FEV (Homo sapiens, UniProt Q99581 1-238); details: protein: recombinant; tags: N-terminal GST; dsDNA, one strand shown
T1 sequence: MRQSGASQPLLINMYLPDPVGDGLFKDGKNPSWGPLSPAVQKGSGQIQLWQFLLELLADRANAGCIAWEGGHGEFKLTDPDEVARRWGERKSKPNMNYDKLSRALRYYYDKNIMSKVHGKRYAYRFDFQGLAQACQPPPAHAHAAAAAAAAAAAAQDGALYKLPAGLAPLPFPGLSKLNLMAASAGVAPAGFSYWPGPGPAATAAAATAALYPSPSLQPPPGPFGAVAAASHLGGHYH
Method in brief: (§1)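 Sequencing on an Illumina NextSeq500 followed washing, crosslinking with 0.1% formaldehyde, proximity ligation (BsaI/T4 ligase, 1 h, 37 °C) and PCR amplification of pools that had been incubated for 30 min at room temperature with 200 nmole of a random double-stranded 16-mer DNA library in Tris/NaCl/DTT/glycerol buffer. Each pool held DNA-barcoded human transcription factors, expressed in yeast as GST fusions and captured on glutathione beads, plus a tag-only sample. Binding signal is a hexamer's read frequency for a factor divided by its frequency in the tag-only sample.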

[2] = target: ETV5 (Homo sapiens, UniProt P41161 1-510); details: protein: recombinant; tags: N-terminal GST; dsDNA, one strand shown
ETV5, sequence (P41161 whole entry): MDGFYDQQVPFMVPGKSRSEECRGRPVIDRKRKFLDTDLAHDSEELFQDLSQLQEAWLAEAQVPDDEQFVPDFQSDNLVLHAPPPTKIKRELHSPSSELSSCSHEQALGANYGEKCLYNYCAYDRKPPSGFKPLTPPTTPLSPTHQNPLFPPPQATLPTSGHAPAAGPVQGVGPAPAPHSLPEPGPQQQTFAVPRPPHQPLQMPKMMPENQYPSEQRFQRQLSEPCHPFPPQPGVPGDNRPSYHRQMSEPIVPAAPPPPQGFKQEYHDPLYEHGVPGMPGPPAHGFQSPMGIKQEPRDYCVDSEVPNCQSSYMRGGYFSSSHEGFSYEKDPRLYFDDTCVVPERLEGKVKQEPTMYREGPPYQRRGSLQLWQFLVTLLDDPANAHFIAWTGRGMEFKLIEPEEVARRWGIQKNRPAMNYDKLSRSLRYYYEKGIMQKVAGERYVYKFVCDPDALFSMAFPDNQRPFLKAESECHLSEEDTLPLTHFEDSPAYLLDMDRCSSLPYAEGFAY
Method in brief: as §1

[3] = target: HSF1 (Homo sapiens, UniProt Q00613 1-529); details: protein: recombinant; tags: N-terminal GST; chain copies: 3; dsDNA, one strand shown
HSF1, sequence (Q00613 whole entry): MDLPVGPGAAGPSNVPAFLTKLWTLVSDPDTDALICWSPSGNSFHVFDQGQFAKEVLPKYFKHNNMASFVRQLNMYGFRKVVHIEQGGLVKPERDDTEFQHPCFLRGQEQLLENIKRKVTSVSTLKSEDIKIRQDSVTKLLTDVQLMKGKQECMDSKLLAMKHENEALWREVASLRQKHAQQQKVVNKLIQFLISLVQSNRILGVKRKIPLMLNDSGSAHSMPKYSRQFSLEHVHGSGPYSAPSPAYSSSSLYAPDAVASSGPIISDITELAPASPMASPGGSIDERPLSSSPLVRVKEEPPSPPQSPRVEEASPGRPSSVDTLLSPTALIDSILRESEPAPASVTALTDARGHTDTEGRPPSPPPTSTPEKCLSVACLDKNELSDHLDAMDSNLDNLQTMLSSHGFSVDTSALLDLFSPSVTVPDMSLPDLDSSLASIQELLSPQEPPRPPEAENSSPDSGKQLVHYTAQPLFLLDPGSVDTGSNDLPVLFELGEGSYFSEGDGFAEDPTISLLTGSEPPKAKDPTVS
Method in brief: as §1

[4] = target: T2, SPIC (Homo sapiens, UniProt Q8N5J4 1-248); details: protein: recombinant; tags: N-terminal GST; dsDNA, one strand shown
T2 sequence: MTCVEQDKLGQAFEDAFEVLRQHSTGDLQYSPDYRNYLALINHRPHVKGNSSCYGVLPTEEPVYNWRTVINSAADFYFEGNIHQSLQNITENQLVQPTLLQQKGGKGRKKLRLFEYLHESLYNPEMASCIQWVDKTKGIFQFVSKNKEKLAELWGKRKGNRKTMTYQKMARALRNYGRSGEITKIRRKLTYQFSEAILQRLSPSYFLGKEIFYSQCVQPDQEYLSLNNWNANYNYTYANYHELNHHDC
Method in brief: as §1

[5] = target: ELF4 (Homo sapiens, UniProt Q99607 1-663); details: protein: recombinant; tags: N-terminal GST; dsDNA, one strand shown
ELF4, sequence (Q99607 whole entry): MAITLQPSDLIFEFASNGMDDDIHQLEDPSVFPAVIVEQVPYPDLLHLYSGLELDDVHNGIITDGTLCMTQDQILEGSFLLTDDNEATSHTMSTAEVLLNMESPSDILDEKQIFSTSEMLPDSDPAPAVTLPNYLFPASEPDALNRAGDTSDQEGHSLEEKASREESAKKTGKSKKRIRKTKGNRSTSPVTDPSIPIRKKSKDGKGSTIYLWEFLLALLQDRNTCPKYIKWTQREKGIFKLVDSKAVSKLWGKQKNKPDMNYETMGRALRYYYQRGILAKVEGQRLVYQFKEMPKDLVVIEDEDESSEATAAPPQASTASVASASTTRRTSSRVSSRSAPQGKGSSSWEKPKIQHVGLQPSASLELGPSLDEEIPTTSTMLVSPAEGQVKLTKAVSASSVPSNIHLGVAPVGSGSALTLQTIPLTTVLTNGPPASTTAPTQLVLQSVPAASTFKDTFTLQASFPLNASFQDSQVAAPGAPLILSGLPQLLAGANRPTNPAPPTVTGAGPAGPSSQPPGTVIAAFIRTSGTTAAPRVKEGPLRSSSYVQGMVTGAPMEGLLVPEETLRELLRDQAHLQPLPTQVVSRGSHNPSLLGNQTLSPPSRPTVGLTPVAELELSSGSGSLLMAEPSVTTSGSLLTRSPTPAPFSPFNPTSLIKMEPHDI
Method in brief: as §1

[6] = target: T3, ELK4 (Homo sapiens, UniProt P28324-2 1-405); details: protein: recombinant; tags: N-terminal GST; dsDNA, one strand shown
T3 sequence: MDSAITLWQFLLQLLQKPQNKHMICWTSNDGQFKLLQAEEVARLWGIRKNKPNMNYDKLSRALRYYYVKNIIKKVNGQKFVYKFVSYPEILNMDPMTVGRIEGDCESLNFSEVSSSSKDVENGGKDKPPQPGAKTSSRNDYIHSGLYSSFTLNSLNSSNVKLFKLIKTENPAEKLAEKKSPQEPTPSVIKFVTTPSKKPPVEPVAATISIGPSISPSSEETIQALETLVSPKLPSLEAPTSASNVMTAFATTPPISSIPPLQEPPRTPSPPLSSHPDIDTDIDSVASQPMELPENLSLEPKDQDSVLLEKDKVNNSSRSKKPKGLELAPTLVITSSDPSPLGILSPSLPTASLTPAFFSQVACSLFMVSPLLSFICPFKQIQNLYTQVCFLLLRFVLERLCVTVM
Method in brief: as §1

[7] = target: T4, ETV2 (Homo sapiens, UniProt O00321 1-342); details: protein: recombinant; tags: N-terminal GST; dsDNA, one strand shown
T4 sequence: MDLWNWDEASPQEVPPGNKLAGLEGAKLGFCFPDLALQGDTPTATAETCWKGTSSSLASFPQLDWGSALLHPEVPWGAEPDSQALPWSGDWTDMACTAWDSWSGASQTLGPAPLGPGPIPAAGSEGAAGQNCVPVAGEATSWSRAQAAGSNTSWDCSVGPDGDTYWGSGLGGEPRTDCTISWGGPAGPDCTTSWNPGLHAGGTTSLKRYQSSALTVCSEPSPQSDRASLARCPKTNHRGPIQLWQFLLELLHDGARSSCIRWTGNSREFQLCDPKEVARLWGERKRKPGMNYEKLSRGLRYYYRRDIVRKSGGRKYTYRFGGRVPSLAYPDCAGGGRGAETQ
Method in brief: as §1

[8] = target: T5, ELF3 (Homo sapiens, UniProt P78545 1-371); details: protein: recombinant; tags: N-terminal GST; dsDNA, one strand shown
T5 sequence: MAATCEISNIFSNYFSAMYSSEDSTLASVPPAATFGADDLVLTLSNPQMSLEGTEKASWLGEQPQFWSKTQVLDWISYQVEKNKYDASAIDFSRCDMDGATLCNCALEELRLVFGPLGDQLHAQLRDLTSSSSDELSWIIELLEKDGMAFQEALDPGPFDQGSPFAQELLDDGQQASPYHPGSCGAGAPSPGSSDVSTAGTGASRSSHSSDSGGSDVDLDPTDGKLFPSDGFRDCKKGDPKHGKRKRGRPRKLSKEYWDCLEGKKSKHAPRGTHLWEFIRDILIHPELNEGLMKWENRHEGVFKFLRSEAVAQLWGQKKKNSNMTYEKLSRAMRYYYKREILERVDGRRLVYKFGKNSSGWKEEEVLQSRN
Method in brief: as §1

[9] = target: CRX (Homo sapiens, UniProt O43186 1-299); details: protein: recombinant; tags: N-terminal GST; dsDNA, one strand shown
CRX, sequence (O43186 whole entry): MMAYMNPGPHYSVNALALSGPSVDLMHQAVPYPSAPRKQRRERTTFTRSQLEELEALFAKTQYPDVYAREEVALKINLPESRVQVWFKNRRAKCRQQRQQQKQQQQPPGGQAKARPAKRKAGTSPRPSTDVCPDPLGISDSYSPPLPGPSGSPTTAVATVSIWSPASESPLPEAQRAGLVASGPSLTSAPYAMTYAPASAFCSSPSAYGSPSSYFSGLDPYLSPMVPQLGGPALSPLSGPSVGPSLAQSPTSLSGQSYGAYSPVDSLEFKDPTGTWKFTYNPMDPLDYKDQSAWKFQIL
Method in brief: as §1

[10] = target: ETV1 (Homo sapiens, UniProt P50549 1-477); details: protein: recombinant; tags: N-terminal GST; dsDNA, one strand shown
ETV1, sequence (P50549 whole entry): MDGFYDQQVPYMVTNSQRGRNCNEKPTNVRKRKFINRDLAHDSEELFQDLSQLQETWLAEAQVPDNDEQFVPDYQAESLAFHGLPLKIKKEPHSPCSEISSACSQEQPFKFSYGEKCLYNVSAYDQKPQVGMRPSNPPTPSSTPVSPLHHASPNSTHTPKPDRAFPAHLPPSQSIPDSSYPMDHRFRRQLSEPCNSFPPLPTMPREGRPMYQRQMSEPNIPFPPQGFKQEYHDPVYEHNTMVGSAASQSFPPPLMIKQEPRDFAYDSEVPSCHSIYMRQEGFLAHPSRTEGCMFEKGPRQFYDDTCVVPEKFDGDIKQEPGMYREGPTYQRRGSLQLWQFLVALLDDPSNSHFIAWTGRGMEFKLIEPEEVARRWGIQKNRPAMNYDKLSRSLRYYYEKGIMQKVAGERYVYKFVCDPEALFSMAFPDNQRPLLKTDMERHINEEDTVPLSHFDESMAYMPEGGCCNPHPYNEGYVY
Method in brief: as §1

[11] = target: T6, ERF (Homo sapiens, UniProt P50548 1-548); details: protein: recombinant; tags: N-terminal GST; dsDNA, one strand shown
T6 sequence: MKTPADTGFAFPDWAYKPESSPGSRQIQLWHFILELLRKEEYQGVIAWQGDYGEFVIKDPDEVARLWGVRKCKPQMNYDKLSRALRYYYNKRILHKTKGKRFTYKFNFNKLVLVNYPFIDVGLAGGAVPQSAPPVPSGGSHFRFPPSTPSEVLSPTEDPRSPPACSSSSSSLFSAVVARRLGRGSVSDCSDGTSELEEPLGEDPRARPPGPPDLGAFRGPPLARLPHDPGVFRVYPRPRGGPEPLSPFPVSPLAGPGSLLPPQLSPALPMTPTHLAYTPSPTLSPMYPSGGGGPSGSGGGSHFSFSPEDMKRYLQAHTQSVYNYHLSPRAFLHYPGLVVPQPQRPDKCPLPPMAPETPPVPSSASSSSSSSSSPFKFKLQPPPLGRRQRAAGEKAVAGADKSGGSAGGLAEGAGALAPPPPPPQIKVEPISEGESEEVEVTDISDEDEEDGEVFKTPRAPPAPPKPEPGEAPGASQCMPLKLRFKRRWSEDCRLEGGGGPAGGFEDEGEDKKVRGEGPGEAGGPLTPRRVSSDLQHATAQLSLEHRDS
Method in brief: as §1

[12] = target: T7, ETV3L (Homo sapiens, UniProt Q6ZN32 1-361); details: protein: recombinant; tags: N-terminal GST; dsDNA, one strand shown
T7 sequence: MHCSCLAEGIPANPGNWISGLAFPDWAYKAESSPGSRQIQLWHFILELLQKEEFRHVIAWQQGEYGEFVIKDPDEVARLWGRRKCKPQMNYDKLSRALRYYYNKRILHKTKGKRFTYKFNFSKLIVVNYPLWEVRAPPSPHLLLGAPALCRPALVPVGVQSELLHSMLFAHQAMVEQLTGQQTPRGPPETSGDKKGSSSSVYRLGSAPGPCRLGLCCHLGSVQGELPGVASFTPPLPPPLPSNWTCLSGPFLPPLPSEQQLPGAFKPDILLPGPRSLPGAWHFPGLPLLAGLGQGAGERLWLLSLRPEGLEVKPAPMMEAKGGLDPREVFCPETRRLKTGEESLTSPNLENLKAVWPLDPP
Method in brief: as §1

[13] = target: T8, ETS2 (Homo sapiens, UniProt P15036 1-469); details: protein: recombinant; tags: N-terminal GST; dsDNA, one strand shown
T8 sequence: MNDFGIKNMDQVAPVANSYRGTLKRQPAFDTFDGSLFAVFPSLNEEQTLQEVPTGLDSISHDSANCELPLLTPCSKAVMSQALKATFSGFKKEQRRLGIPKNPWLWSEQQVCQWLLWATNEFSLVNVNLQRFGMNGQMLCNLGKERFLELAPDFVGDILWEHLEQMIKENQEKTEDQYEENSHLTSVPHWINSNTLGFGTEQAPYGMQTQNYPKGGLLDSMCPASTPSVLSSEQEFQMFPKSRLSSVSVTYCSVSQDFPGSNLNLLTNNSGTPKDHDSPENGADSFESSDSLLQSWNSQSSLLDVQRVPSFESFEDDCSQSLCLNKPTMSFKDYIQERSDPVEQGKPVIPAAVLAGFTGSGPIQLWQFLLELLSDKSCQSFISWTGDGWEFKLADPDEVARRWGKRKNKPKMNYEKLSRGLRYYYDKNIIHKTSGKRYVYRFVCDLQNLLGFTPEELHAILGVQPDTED
Method in brief: as §1

[14] = target: T9, SPDEF (Homo sapiens, UniProt O95238 1-335); details: protein: recombinant; tags: N-terminal GST; dsDNA, one strand shown
T9 sequence: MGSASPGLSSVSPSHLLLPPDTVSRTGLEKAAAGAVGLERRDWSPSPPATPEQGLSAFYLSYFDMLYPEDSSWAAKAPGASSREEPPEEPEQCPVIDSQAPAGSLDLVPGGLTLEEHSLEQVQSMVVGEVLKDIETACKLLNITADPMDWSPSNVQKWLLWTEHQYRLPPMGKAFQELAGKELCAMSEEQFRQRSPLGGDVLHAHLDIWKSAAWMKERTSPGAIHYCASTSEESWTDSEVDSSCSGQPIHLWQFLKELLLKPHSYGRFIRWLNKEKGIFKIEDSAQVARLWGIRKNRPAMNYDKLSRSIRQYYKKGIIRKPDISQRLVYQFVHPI
Method in brief: as §1

[15] = target: T10, ETV7 (Homo sapiens, UniProt Q9Y603 1-341); details: protein: recombinant; tags: N-terminal GST; dsDNA, one strand shown
T10 sequence: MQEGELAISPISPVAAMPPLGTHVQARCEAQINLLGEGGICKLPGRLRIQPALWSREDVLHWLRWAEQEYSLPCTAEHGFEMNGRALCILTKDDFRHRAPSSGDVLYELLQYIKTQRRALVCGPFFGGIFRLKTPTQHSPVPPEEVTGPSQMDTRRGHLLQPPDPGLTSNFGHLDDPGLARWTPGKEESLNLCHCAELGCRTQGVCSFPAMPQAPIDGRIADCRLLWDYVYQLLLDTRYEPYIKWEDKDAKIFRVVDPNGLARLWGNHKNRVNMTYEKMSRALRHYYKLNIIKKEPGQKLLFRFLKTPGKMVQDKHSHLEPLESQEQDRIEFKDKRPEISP
Method in brief: as §1

[16] = target: T11, ELF5 (Homo sapiens, UniProt Q9UKW6-2 1-255); details: protein: recombinant; tags: N-terminal GST; dsDNA, one strand shown
T11 sequence: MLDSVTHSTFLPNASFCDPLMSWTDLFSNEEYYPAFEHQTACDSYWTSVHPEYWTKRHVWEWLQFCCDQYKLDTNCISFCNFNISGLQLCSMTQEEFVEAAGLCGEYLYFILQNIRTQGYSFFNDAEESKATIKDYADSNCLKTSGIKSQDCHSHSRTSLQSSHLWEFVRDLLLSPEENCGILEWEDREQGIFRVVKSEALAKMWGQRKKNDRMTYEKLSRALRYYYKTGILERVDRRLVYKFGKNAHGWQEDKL
Method in brief: as §1

[17] = target: T12, ETV3 (Homo sapiens, UniProt P41162-2 1-143); details: protein: recombinant; tags: N-terminal GST; dsDNA, one strand shown
T12 sequence: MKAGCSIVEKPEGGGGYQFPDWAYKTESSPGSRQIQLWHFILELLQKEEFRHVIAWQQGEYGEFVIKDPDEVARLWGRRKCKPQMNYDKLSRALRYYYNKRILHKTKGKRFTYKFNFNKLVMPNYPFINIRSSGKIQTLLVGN
Method in brief: as §1

[18] = target: ETV6 (Homo sapiens, UniProt P41212 1-452); details: protein: recombinant; tags: N-terminal GST; dsDNA, one strand shown
ETV6, sequence (P41212 whole entry): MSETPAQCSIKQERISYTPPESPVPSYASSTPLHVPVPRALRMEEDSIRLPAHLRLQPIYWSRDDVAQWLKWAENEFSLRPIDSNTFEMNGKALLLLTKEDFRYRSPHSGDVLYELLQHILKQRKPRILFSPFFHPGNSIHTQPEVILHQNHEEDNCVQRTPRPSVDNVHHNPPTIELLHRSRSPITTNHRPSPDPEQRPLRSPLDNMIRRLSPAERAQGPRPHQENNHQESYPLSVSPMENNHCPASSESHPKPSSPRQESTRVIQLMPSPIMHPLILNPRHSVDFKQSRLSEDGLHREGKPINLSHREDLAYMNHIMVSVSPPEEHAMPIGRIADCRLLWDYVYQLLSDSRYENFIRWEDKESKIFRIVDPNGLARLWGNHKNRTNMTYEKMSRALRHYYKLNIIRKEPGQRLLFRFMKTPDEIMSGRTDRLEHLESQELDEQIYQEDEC
Method in brief: as §1

Sequence	binding signal [1]	binding signal [2]	binding signal [3]	binding signal [4]	binding signal [5]	binding signal [6]	binding signal [7]	binding signal [8]	binding signal [9]	binding signal [10]	binding signal [11]	binding signal [12]	binding signal [13]	binding signal [14]	binding signal [15]	binding signal [16]	binding signal [17]	binding signal [18]
GCTCTT	1.48 fold enrichment (6-mer frequency, TF over GST control)	1.53 fold enrichment (6-mer frequency, TF over GST control)	1.34 fold enrichment (6-mer frequency, TF over GST control)	1.31 fold enrichment (6-mer frequency, TF over GST control)	1.56 fold enrichment (6-mer frequency, TF over GST control)	1.41 fold enrichment (6-mer frequency, TF over GST control)	1.61 fold enrichment (6-mer frequency, TF over GST control)	1.58 fold enrichment (6-mer frequency, TF over GST control)	1.55 fold enrichment (6-mer frequency, TF over GST control)	1.54 fold enrichment (6-mer frequency, TF over GST control)	1.5 fold enrichment (6-mer frequency, TF over GST control)	1.73 fold enrichment (6-mer frequency, TF over GST control)	1.41 fold enrichment (6-mer frequency, TF over GST control)	1.34 fold enrichment (6-mer frequency, TF over GST control)	1.56 fold enrichment (6-mer frequency, TF over GST control)	1.52 fold enrichment (6-mer frequency, TF over GST control)	1.48 fold enrichment (6-mer frequency, TF over GST control)	1.45 fold enrichment (6-mer frequency, TF over GST control)
ATCTGA	1.1 fold enrichment (6-mer frequency, TF over GST control)	1.07 fold enrichment (6-mer frequency, TF over GST control)	1.16 fold enrichment (6-mer frequency, TF over GST control)	1.21 fold enrichment (6-mer frequency, TF over GST control)	1.09 fold enrichment (6-mer frequency, TF over GST control)	1.2 fold enrichment (6-mer frequency, TF over GST control)	1.01 fold enrichment (6-mer frequency, TF over GST control)	1.12 fold enrichment (6-mer frequency, TF over GST control)	1.4 fold enrichment (6-mer frequency, TF over GST control)	1.24 fold enrichment (6-mer frequency, TF over GST control)	1.2 fold enrichment (6-mer frequency, TF over GST control)	1.19 fold enrichment (6-mer frequency, TF over GST control)	1.17 fold enrichment (6-mer frequency, TF over GST control)	1.1 fold enrichment (6-mer frequency, TF over GST control)	1.04 fold enrichment (6-mer frequency, TF over GST control)	1.08 fold enrichment (6-mer frequency, TF over GST control)	1.06 fold enrichment (6-mer frequency, TF over GST control)	1.13 fold enrichment (6-mer frequency, TF over GST control)
